# Bioassay records (PubChem)
# Only some compounds are listed: those with a hit (about 7.4% of all), similar ones and a draw of the others.
# ELG1 genotoxic: induces genotoxicity in HEK293T cells with luciferase-tagged ELG1; AID 504466; 330,000 tested, 1.3% active; Potency, µM (top dose mostly 46 µM), for the others: at the top dose activity change, positive = activation, usual class: activators; HEK293T ELG1-luciferase reporter, luminescence, 16 h; further: % of control where 0% means no effect; nearly all actives have a fitted effect of over 60% in size
#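 HEK293T cells expressing luciferase-tagged ELG1 were exposed to compound or DMSO vehicle for 16 hr at 37 °C and 5% CO2. Luciferase activity was then measured with ONE-Glo after 30 min at room temperature.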
# Rab9 promoter act: Rab9 promoter activation. Huh7 Rab9 promoter-luciferase reporter, luminescence, 24 h. Potency, µM (series often up to 9.22 µM), for inactives: at the top dose activation, negative = inhibition, most hits filed as activators. 320,000 tested, 2.8% active; further: % of control where 0% means no effect; nearly all actives have a fitted effect of over 60% in size
#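 Cell-based reporter: Huh7 stable for Rab9 promoter-driven luciferase, plated in reduced-serum medium with 10% FBS at 1500 cells/well, compound-treated 24 h at 37 °C, luminescence read after 10 min reagent.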
# FLuc counter: firefly luciferase modulation, counter-screen for miR-21 project | P08659 | purified FLuc, Km substrates, luminescence inhibition | Potency, µM (highest dose often 57.5 µM), inactives show at the highest dose activity change, negative = inhibition, most hits filed as inhibitors | 360,000 tested, 6.9% active | AID 588342;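 further: plate controls were vehicle for no effect and reference inhibitor for full effect; nearly all actives have a fitted effect of over 55% in size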
# Target sequence (P08659 whole entry, looked up): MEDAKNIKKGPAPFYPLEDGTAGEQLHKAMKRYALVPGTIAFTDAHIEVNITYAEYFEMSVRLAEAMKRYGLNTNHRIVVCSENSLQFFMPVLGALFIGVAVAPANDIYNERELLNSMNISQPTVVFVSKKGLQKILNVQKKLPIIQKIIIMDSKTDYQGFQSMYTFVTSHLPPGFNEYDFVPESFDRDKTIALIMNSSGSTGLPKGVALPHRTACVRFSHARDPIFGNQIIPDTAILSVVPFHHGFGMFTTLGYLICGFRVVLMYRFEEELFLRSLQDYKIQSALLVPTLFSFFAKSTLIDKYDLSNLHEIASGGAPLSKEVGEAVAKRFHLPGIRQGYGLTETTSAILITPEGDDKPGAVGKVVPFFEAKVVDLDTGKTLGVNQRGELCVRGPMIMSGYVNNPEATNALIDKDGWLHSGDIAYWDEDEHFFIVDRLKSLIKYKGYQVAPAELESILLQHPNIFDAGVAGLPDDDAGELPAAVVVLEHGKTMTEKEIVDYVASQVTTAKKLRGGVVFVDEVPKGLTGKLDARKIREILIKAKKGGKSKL
#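 Purified P. pyralis luciferase (10nM final) with 10uM D-luciferin and 10uM ATP (Km levels) in 50mM Tris acetate pH 7.5, 10mM Mg acetate, 0.01% Tween-20, 0.05% BSA; qHTS 6-point titration, ~60 µM downward; luminescence read.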
# SMN2 splice up: enhancers of SMN2 splice variant expression. HEK293 SMN2-luciferase splicing reporter, luminescence, 30-36 h. Potency, µM (doses to about 46.1 µM), for inactives: at the highest dose activity change, positive = activation, usual class: activators. 210,000 tested, 2.8% active. AID 1458; further: % of control where 0% means no effect; nearly all actives have a fitted effect of over 55% in size
#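 qHTS luciferase splicing reporter: luminescence rises when SMN2 exon 7 is included in transfected HEK293 cells. Compound exposure lasted 30-36 h at 37C, with 4.5 mM final sodium butyrate as control, followed by a ONE-Glo read.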
# NPC1 promoter act: NPC1 promoter activation; Huh7 NPC1 promoter luciferase reporter, 24 h; Potency, µM (highest dose often 9.22 µM), for inactives: at the top dose activation, hits mostly activators; 320,000 tested, 2.4% active; further: % of control where 0% means no effect; nearly all actives have a fitted effect of over 60% in size
#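 Huh7 cells stably carrying NPC1 promoter–luciferase, plated in Opti-MEM with 10% FBS for 2 h, were exposed to compound in DMSO for 24 h at 37 °C; luciferase reagent was added for 10 min and luminescence read.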
# Starred values were filed as active, the others as inactive; ? = inconclusive; nt = no result shown; [ ] = dose if it differs, or a comment. The call rests on the fitted dose curve; in most records, active means well fitted curve in the direction sought with a large enough effect; inconclusive means small, poorly fitted or top-dose-only effect, or another doubt; inactive means no such curve, though single readings can be large; an effect the other way counts as inactive or inconclusive. Potency means the concentration at half of the fitted maximal effect.
SMILES,ELG1 genotoxic,Rab9 promoter act,FLuc counter,SMN2 splice up,NPC1 promoter act
Cc1ccc(NC(=O)CS(=O)(=O)c2nc(-c3ccc(C)cc3)cn2-c2ccc(C)cc2)cc1,nt,nt,?,18µM*,nt
CC(=O)N1CCC2(CC1)OC(=O)C(C)=C2C(=O)Nc1cc(C)ccc1C,nt,nt,-1%,nt,nt
COc1ccc(CCC(=O)NC(C)c2ccccc2)cc1OC (configuration not stated),2%,0%,-1%,nt,1%
O=C(CC1CC2CCC1C2)Nc1nc(-c2ccccn2)cs1 (configuration not stated),-5%,4µM*,24µM*,17%,28%
COc1cc(/C=C2\SC(=S)N(NC(=O)c3cccnc3)C2=O)ccc1O,-2%,-1%,17µM*,nt,-1%
Cc1ccccc1S(=O)(=O)NCC1CCCO1 (configuration not stated),0%,-2%,1%,nt,4%
COc1cc(CNS(=O)(=O)c2ccc3c(c2)CC(C)N3C(C)=O)cc(OC)c1OC (configuration not stated),-1%[9.26 µM],-7%,-1%,nt,-4%
Cn1ccnc1SCc1cn2cc(Br)ccc2n1,?,0.56µM*,3.8µM*,?,0.32µM*
O=C(Nc1cnccn1)Nc1ccc(Cl)cc1Cl,6%,?,-6%,nt,22%
CCOc1ccc(C(=O)/C=C/c2cn(CN3CCN(C)CC3)c3ccccc23)cc1,7%,18%,17µM*,17%,16%
c1csc(-c2nnc(NC3CCCCC3)c3ccccc23)c1,-1%,-3%,12µM*,3%,-2%
CCOC(=O)Cc1csc(SCC(=O)NC2CCS(=O)(=O)C2)n1 (configuration not stated),1%,-2%,-1%,nt,1%
CCOC(=O)C1=CN(Cc2ccco2)S(=O)(=O)NC1CC (configuration not stated),2%,nt,nt,nt,nt
COc1ccc(-n2ncc3c(NCc4ccco4)ncnc32)cc1,?,1.4µM*,9.5µM*,?,2.2µM*
O=C(O)c1ccc2c(c1)C(=O)N(CCc1ccc(O)cc1)C2=O,nt,-2%,2%,nt,0%
Cc1nnc(SCc2ccccc2Cl)c2cc3occc3n12,nt,nt,17µM*,nt,nt
Cn1cccc1/C=C1\CCC/C(=C\c2cccn2C)C1=O,1.8µM*,0.89µM*,6µM*,?,1.3µM*
Cc1cc(-n2c(C)nc3ccccc3c2=O)ccc1NC(=O)c1ccc([N+](=O)[O-])cc1,nt,nt,-1%,nt,nt
CN(C)c1ccc(/C=N/n2c(C3CCCCC3)n[nH]c2=S)cc1,13%,-7%,-1%,nt,0%
CC(C)C(C(=O)NCC1CCCO1)N(CC1CCCO1)C(=O)CNS(=O)(=O)c1ccccc1 (configuration not stated),0%,3%,-3%,nt,-3%
COc1cccc(NC(=O)Cn2nnc(C(=O)Nc3ccccc3)c2N)c1,0%,-6%,?,-6%,1%
CC(C)c1ccc(NC(=O)Cn2c(=O)n(CC3CCC(C(=O)NCCc4ccccc4)CC3)c(=O)c3ccccc32)cc1 (configuration not stated),nt,nt,-1%,-10%,nt
CC1CCCCN1C(=O)COC(=O)c1n[nH]c2ccccc12 (configuration not stated),18µM*,?,15µM*,21%,30%
Cc1cc(C(=O)CN2C(=O)C(=O)N(CC(C)C)C2=O)c(C)n1-c1ccccc1F,5%,23%,17µM*,16%,2%
O=C(OCC(=O)N1CCCCCC1)c1ccccc1Br,?,1.8µM*,5.4µM*,nt,2.2µM*
SMILES,ELG1 genotoxic,Rab9 promoter act,FLuc counter,SMN2 splice up,NPC1 promoter act
Nc1ccc2ncccc2c1,4%,5%,-11%,?,13%
Oc1ccc(-c2nccc(-c3ccc(Br)cc3)n2)cc1,11%,0%[1.84 µM],?,nt,-7%
Cc1ccc(NC(=O)Nc2ccc3c(c2)OCO3)c(Br)c1,18µM*,?,?,nt,?
NC(=O)COc1ccc(NC(=O)CC23CC4CC(CC(C4)C2)C3)cc1,10%,3%,2%,nt,-4%
COc1ccc(NC(C)=O)cc1NC(C)C(=O)Nc1ccc(S(=O)(=O)N2CCCCC2)cc1 (configuration not stated),0%,-6%,4%,nt,-5%
NS(=O)(=O)c1cccc(NC(=O)c2cccc(Oc3ccccc3)c2)c1,4%,6%,11µM*,nt,6%
O=C(NCCSc1ccccc1)c1ccc(CN2CCOCC2)cc1,?,2µM*,12µM*,nt,2µM*
COc1ccc(/C=N/NC(=O)c2ccc(Br)cc2)c(OC)c1,7%,-2%,15µM*,29%,-3%
COc1ccc(/C=N\Nc2ccccn2)c(OC)c1,?,?,3.4µM*,nt,?
Cc1cccc(NC(=S)NC(=O)c2cccs2)n1,10%,?,?,10%,?
Cc1ccc(Cl)cc1N1CCN(C(=O)c2ccc(NS(=O)(=O)c3c(C)noc3C)cc2)CC1,4%,2%,0%,-8%,1%
CCCCN(CC)C(=O)CCn1c(=O)c2cccn2c2cccnc21,nt,nt,4%,nt,nt
O=C(Nc1ccc(-n2ccc(C(F)(F)F)n2)cc1)c1cccs1,?,3.2µM*,11µM*,nt,2.8µM*
Cc1ccc(OCc2ccc(-c3ccccc3)cc2)c([N+](=O)[O-])n1,27%,21%,?,nt,18%
COc1cc(-c2nc3ccccn3c2/N=C/c2ccccc2)ccc1O,12%,-2%,?,9%,2%
Cc1csc2nc(O)c(C(=O)NC3CCCCC3C)c(=O)n12 (configuration not stated),-1%,-5%,3%,nt,0%
COc1ccccc1N1CCN(C(=O)c2cccc(S(=O)(=O)N3CCCCCC3)c2)CC1,-5%,-5%,3%,nt,-3%
O=C1CC(c2ccco2)Sc2nc3ccccc3n21 (configuration not stated),?,-3%,12µM*,11%,-1%
O=C(CSCc1ccccc1Cl)N1CCN(c2ccc(Cl)cc2)CC1,nt,nt,-1%,nt,nt
Cc1ccc(CNc2ccc3c(c2)ncn3C(C)C)cc1,9.2µM*,2.8µM*,6µM*,nt,2.2µM*
CCc1ccc(NC(=O)C2=CC=CN3CCS(=O)(=O)N=C23)cc1,8%,-6%,15µM*,nt,0%
Brc1ccc(Sc2cnc3ccccc3n2)cc1,nt,nt,?,-11%,nt
Clc1ccc(C2=NNC(=NCc3ccccc3)SC2)cc1,3%,?,17µM*,17%,?
CN1CCN(CCCOc2ccc(-c3ccccc3)cc2)CC1,?,?,19µM*,nt,2.8µM*
O=C(Nc1sc2c(c1C(=O)O)CCCC2)c1cccc(Cl)c1,-2%,?,24µM*,nt,?
O=C(N/N=C\c1cn[nH]c1-c1ccccc1)c1cccs1,13%,1%,24µM*,19%,0%
CCN(C(C)=O)c1nnc(CSc2nc3ccccc3s2)s1,8.2µM*,?,?,-20%,?
CC(C)(C)c1nc(SCC(=O)Nc2nc3c(s2)CCCC3)c2ccccc2n1,-6%,17%,2%,3.2µM*,-3%
CC(C)CNC(=O)c1cccc(NC(=O)CSc2ccc(Cl)cc2)c1,-7%,-1%,?,-3%,-1%
